About 18,000 (5.8%) of roughly 310,000 compounds were called active. About 22% were inconclusive and are not listed. What follows is part of a selection rich in actives, with near analogues and random picks from the rest. A number with no mark means an inactive call. The call rests on the fitted dose curve; in most records, active means well fitted inhibition curve with a large enough effect; inconclusive means small, poorly fitted or top-dose-only effect, or another doubt; inactive means no such curve, though single readings can be large or run the other way.
Assay: Primary qHTS for delayed death inhibitors of the malarial parasite plastid, 48 hour incubation
Settings: P. falciparum luciferase growth in erythrocytes; series mostly up to 28.7 µM; activity change, negative = inhibition: at the top concentration
Summary of the method: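 Erythrocytes infected with P. falciparum carrying an integrated firefly luciferase reporter (2% hematocrit, 0.1% parasitemia final) were exposed to compounds in RPMI 1640 with 0.5% Albumax at 37 C, 5% CO2. Growth inhibition was scored as reduced luminescence.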
On the % scale 0 is the no-effect control and ±100 the full control effect; potency means the concentration at half of the fitted maximal effect.

SMILES	activity change, negative = inhibition	Potency
O=C(N/N=C/c1ccc([N+](=O)[O-])o1)c1cccc(S(=O)(=O)N2CCOCC2)c1	–	3.7 µM (active)
Cc1cccc(C(C)C)c1NC(=O)COC(=O)C1CC(=O)N(Cc2ccccc2)C1 (stereo unspecified)	0.575%	–
C=CCSc1ccc(S(=O)(=O)N2CCN(C)CC2)cn1	4.46%	–
CCC(C)(C)n1nnnc1C(c1ccccc1OC)N1CCSCC1 (stereo unspecified)	–	11.7 µM (active)
CCN1CCN(CCNC(=O)c2ccc(/C=C3/Sc4ccccc4N(Cc4cccc(C)c4)C3=O)cc2)CC1	–	11.7 µM (active)
Cc1[nH]c2ccccc2c1C(=O)COC(=O)C(C)C	7%	–
CC1CCN(C(=O)C2CCN(S(=O)(=O)N3CCC4(CC3)OCCO4)CC2)CC1	-24.5%	–
CCc1ccc(NC(=O)Cn2nnc(C(=O)NCc3ccc(OC)cc3)c2N)cc1	23%	–
COc1ccc(N2C(=O)c3ccccc3NC2c2ccc(OC)c(CN3CCOCC3)c2)cc1 (stereo unspecified)	46%	–
CNC(=O)C1CC(=O)N(c2ccc(OCC(=O)Nc3ccccc3C)cc2)C1 (stereo unspecified)	51.2%	–
COc1ccc(Cc2nc3ccc(C(=O)NCC4CCOCC4)cc3o2)cc1OC	-17.1%	–
COc1cccc(-n2c(N)cc(=O)nc2SCC(=O)Nc2cc(C)on2)c1	-20%	–
CC(C)C(=O)NC(NC(=S)NC1CCS(=O)(=O)C1)C(Cl)(Cl)Cl (stereo unspecified)	–	7.38 µM (active)
Cc1cccc(NC(=O)Nc2nnc(-c3ccccc3)o2)c1	10.4%	–
Cc1ccc2nc(-c3ccccn3)cc(C(=O)Nc3ccc4c(c3)OCO4)c2c1	-10.7%	–
CCOc1ccc(CN2CCN(Cc3ccc4cc(F)ccc4n3)CC2CCO)cc1 (stereo unspecified)	7.78%	–
Cc1ccc(Nc2nnc(SCc3ccccc3)s2)cc1	-9.22%	–
CCCCOc1ccc(-c2ncc(C(=O)OCC)c(N)n2)cc1	158%	–
CC(=O)N1CCN(C(=O)C2(NC(=O)Nc3ccc(C)cc3)CCCCC2)CC1	40.1%	–
O=C(CCCCCn1c(=S)[nH]c2ccsc2c1=O)NC1CCCCC1	-9.79%	–
CCNC(=O)N1CCCC(C(=O)c2ccc(-c3ccccc3)cc2)C1 (stereo unspecified)	-11.1%	–
CC1CCCCC1NC(=O)NC(=O)COC(=O)C1=NN(c2ccccc2)C(=O)CC1 (stereo unspecified)	3.43%	–
O=C(CN1C(=O)CC(c2ccccc2)=Nc2ccccc21)NC1CCCCC1	–	9.28 µM (active)
COc1ccc(NC(=O)CNC(=O)Cc2ccccc2)cc1OC	27%	–
COc1cc(/C=N/N2CCN(c3ccccc3)CC2)ccc1OC(C)=O	-1.15%	–
CC(C)OP(=O)(OC(C)C)C(Nc1ccccc1)c1cccc([N+](=O)[O-])c1 (stereo unspecified)	0%	–

SMILES	activity change, negative = inhibition	Potency
O=C(COc1coc(CN2CCN(c3ccccc3)CC2)cc1=O)N1CCc2ccccc21	-2.8%	–
COc1ccc(C(=O)CCc2ccccc2O)c(OC)c1	117%	–
Cn1nc(-c2ccccc2)c2cc([N+](=O)[O-])ccc21	-3.2%	–
O=C(Cc1cccs1)NCc1cccc(C(F)(F)F)c1	0.71% [at 0.00184 µM]	–
COc1ccc(Nc2nc(Cl)nc(NCc3ccco3)n2)cc1	-11.9%	–
COc1ccc(Cl)cc1NC(=O)C(C)N1CCc2ccccc21 (stereo unspecified)	–	6.57 µM (active)
CC1CCN(C(=O)/C(=C\c2ccccc2)NC(=O)c2ccccc2)CC1	0.253%	–
CC(C)N(Cc1ccccc1)C(=O)COC(=O)c1ccccc1SCC(=O)N1CCCC1	1.56%	–
COc1ccccc1-n1ccnc(SCC(=O)NC2CCCCC2)c1=O	-14.1%	–
CCN(CC)CCNC(=O)c1ccc(NC(=O)c2c(F)cccc2Cl)cc1	-17.4%	–
COc1cccc(C(=O)OCC(=O)c2[nH]c(C)c(C(C)=O)c2C)c1	8.79%	–
COCCOC(=O)c1[nH]c2c(c1C)C(=O)CC(c1ccc(OC)cc1)C2 (stereo unspecified)	10.8%	–
COC(=O)C1(O)CC(C(C)C)=NN1C(=O)c1ccc(Cl)cc1 (stereo unspecified)	-1.24%	–
COc1ccc(-c2ccc3nnc(SCC(=O)Nc4ccc(NC(C)=O)cc4)n3n2)cc1	18.1%	–
O=c1c(-c2cccc(Cl)c2)c[nH]n1-c1ccccc1	–	3.7 µM (active)
COc1ccc(N2CCN(C(=O)c3ccccc3NC(=O)C3=C(C)OCCS3)CC2)cc1	-28.6%	–
CCCCNC(=O)C1CCCN(S(=O)(=O)c2ccc(S(=O)(=O)NCC(C)C)cc2)C1 (stereo unspecified)	-13.8%	–
CCCSc1nc2c(c(=O)[nH]c(=O)n2C)n1CCc1ccccc1	5.19%	–
Cn1c(=O)oc2cc(S(=O)(=O)NCCC(=O)NCc3ccccc3Cl)ccc21	4.72%	–
CN(C)S(=O)(=O)c1cccc(C(=O)OCC(=O)N2CCCC2=O)c1	43.3%	–
COc1ccccc1NC(=O)C(C)OC(=O)CC1CCCC1 (stereo unspecified)	6.22%	–
Cc1cccc(NS(=O)(=O)c2ccc(-c3cnc(C4CC4)o3)cc2)c1	-2.4%	–
CCc1ccc(NC(=O)Cn2nnc(C(=O)NCc3ccc4c(c3)OCO4)c2N)cc1	26.2%	–
COc1cccc(NC(=O)C/C(C)=N/NC(=O)C2CCCCC2)c1	7.61%	–
CC1Cc2ccccc2N1S(=O)(=O)c1cccc(C(=O)NCC(c2ccco2)N2CCCC2)c1 (stereo unspecified)	–	11.7 µM (active)

Reference: PubChem BioAssay AID504832 (National Center for Advancing Translational Sciences (NCATS), 2011)
